PubChem BioAssay
Activity calls are given as the source filed them.

Key:
[1] = system: Plasmodium falciparum Sir2 (PF13_0152, Sir2A); assay: pfSir2 binders on small-molecule microarrays, primary screen, biochemical, small-molecule microarray, 635 nm fluorescence (AID 1098); settings: small-molecule microarray binding, fluorescence 635 nm; higher = more signal;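 note: score merges spot fluorescence intensity with its signal-to-noise ratio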
[2] = small-molecule microarray binders of probe aDKK1, primary screen, biochemical, biotinylated probe, 635/667 nm fluorescence (AID 1099); settings: higher = more signal;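 note: score merges 667nm spot fluorescence with signal to noise across triplicate slides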
[3] = small-molecule microarray binders of probe aCHRDL2, primary screen, biochemical, biotinylated probe, 635/667 nm fluorescence (AID 1100); settings: higher = more signal
[4] = splicing luciferase reporter signal modulators, primary screen, spliceosome inhibition project, cell-based, HEK293, splice +/- reporter (AID 1101); settings: luminescence, 24 h, higher = more signal, called active from +8 up or from −8 down;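 note: HEK293 cells carrying a splicing-competent luciferase reporter gene; test concentration not given here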
[5] = target: Fibroblast growth factor 10 (Homo sapiens) (UniProt O15520); assay: FGF10 binders on small-molecule microarrays, primary screen, biochemical, small-molecule microarray, 635 nm fluorescence (AID 1102); settings: FGF10 binding, fluorescence 635 nm, higher = more signal
Fibroblast growth factor 10 (Homo sapiens), sequence (O15520 whole entry, looked up): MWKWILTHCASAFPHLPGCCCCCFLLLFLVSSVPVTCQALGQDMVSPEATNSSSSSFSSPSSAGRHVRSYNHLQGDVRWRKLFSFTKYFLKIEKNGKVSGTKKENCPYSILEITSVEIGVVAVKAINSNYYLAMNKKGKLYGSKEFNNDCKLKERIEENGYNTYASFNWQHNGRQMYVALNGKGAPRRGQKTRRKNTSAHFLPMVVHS

[6] = system: glycogen synthase kinase-3 (GSK3A per assay name; protocol says GSK3B); assay: GSK3 binders on small-molecule microarrays, primary screen, biochemical, small-molecule microarray, 635 nm fluorescence, GSK3A (AID 1103); settings: small-molecule microarray binding, fluorescence 635 nm; higher = more signal; note: the record names both GSK3A and GSK3B
[7] = target: Epidermal growth factor receptor (Homo sapiens) (UniProt P00533); assay: EGFR binders on small-molecule microarrays, primary screen, biochemical, small-molecule microarray, 635 nm fluorescence (AID 1104); settings: EGFR binding, higher = more signal;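 note: score merges 667 nm emission intensity with spot signal to noise over triplicate slides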
Epidermal growth factor receptor (Homo sapiens), sequence (P00533 whole entry, looked up): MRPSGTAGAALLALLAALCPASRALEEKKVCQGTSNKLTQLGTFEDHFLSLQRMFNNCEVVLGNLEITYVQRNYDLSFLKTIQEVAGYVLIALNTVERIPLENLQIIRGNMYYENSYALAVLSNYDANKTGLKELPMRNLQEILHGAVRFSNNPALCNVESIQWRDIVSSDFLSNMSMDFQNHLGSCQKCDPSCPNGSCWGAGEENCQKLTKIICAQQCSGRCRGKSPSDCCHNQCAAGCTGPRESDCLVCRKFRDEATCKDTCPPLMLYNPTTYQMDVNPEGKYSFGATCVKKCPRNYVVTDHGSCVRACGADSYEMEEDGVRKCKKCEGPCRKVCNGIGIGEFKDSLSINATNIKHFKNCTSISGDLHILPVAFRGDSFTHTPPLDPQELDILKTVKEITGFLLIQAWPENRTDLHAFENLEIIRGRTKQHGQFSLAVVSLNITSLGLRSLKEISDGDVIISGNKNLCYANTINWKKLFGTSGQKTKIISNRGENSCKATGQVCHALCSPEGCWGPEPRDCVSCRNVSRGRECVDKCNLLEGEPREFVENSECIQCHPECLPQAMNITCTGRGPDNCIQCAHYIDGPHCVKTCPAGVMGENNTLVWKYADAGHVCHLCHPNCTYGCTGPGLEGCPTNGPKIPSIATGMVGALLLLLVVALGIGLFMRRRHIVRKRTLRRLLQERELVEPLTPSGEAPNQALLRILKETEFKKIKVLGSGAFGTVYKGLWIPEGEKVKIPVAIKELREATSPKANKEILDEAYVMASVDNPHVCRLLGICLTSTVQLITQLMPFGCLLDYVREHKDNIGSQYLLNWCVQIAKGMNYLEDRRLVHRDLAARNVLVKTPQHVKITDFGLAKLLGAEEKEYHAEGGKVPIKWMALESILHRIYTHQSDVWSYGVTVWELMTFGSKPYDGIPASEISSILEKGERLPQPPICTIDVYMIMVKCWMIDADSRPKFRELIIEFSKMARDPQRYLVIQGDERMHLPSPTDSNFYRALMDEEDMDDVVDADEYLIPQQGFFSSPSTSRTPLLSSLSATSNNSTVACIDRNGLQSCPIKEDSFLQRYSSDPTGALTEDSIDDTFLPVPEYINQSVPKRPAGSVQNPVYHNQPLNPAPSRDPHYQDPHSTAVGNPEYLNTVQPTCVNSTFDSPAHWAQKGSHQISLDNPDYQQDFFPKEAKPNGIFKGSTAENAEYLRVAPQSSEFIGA

[8] = target: Follistatin-related protein 3 (Homo sapiens) (UniProt O95633); assay: FSTL3 binders on small-molecule microarrays, primary screen, biochemical, small-molecule microarray, 635 nm fluorescence (AID 1105); settings: FSTL3 binding, higher = more signal;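 note: score merges emission near 667 nm and signal to noise per printed spot across three slides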
Follistatin-related protein 3 (Homo sapiens), sequence (O95633 whole entry, looked up): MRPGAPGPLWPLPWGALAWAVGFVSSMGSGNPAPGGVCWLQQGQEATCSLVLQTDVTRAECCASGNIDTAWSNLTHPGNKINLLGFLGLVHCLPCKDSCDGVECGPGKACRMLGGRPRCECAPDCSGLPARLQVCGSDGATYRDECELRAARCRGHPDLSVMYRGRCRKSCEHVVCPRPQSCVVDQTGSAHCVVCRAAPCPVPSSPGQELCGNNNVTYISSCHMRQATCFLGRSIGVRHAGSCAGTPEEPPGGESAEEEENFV

[9] = target: Dickkopf-related protein 1 (Homo sapiens) (UniProt O94907); assay: DKK1 binders on small-molecule microarrays, primary screen, biochemical, small-molecule microarray, 635 nm fluorescence scan (AID 1106); settings: DKK1 binding, higher = more signal;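 note: score merges emission near 667 nm with signal to noise over three replicate slides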
Dickkopf-related protein 1 (Homo sapiens), sequence (O94907 whole entry, looked up): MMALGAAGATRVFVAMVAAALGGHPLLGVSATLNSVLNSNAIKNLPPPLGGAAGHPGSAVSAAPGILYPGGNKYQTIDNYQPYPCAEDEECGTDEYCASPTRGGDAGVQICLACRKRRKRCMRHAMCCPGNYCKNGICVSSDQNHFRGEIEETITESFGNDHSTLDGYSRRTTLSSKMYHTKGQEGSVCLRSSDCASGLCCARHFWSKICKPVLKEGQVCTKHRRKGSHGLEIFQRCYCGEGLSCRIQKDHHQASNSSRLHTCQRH

[10] = system: Inhibin beta A chain (activin A); assay: INHBA (activin A) binders on microarrays, primary screen, biochemical, small-molecule microarray, 635 nm fluorescence scan (AID 1107); settings: small-molecule microarray binding, higher = more signal;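 note: mouse activin A protein probed at 4.33 µg/mL on printed slides; score merges bound-protein fluorescence near 667 nm with spot signal-to-noise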
[11] = system: Human papillomavirus type 1a protein E7 (residues 44-93); assay: HPV1a E7 fragment binders on microarrays, primary screen, biochemical, small-molecule microarray, residues 44-93, 635 nm fluorescence (AID 1108); settings: small-molecule microarray binding, fluorescence 635 nm; higher = more signal;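 note: E7 fragment applied at 1 µg/mL in TBST for 1 h at 4 C; score combines spot fluorescence with its signal to noise ratio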
[12] = modulators of HCV replicon luciferase signal, primary screen, HCV replication inhibitor project, Huh7 cells, luciferase reporter (AID 1109); settings: 48 h, higher = more signal;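 note: huh7 hepatoma cells harbouring a luciferase neomycin HCV replicon reporter; luciferase luminescence as measure of HCV replicon replication; test concentration not given here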
[13] = target: Left-right determination factor 2 (Homo sapiens) (UniProt O00292); assay: LEFTY2 binders on small-molecule microarrays, primary screen, biochemical, small-molecule microarray, 635 nm fluorescence scan (AID 1110); settings: LEFTY2 binding, higher = more signal
Left-right determination factor 2 (Homo sapiens), sequence (O00292 whole entry, looked up): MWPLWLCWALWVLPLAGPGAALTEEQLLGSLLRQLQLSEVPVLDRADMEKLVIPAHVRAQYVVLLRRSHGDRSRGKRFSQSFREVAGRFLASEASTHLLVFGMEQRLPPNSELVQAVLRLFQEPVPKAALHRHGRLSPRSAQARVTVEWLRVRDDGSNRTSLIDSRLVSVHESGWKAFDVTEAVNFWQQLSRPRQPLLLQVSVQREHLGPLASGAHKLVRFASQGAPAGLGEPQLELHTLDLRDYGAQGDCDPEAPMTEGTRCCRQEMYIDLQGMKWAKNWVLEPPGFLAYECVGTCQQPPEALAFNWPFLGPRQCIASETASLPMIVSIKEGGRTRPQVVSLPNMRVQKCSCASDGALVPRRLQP

[14] = target: Calmodulin-1 (Homo sapiens) (UniProt P0DP23); assay: CALM1 binders on microarrays, EGTA buffer, profiling panel, biochemical, small-molecule microarray, Cy5-labelled CALM1 (AID 1111); settings: Cy5-CALM1 binding fluorescence, higher = more signal;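 note: labelled calmodulin applied in Tris saline Tween buffer holding calcium plus EGTA and DTT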
[15] = target: Calmodulin-1 (Homo sapiens) (UniProt P0DP23); assay: calcium-bound CALM1 binders on microarrays, profiling panel, artefact control for SMM control-protein annotation, biochemical, small-molecule microarray, Cy5-labelled CALM1, plus calcium (AID 1112); settings: Cy5-CALM1 binding fluorescence, higher = more signal;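 note: score merges spot fluorescence with signal to noise from triplicate slides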
[16] = small-molecule microarray binders of probe aWnt5a, primary screen, biochemical, biotinylated probe, 635/667 nm fluorescence (AID 1113); settings: higher = more signal;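 note: score merges 667 nm fluorescence intensity with signal-to-noise per printed feature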
[17] = small-molecule microarray binders of probe aShh, primary screen, biochemical, biotinylated probe, 635/667 nm fluorescence (AID 1114); settings: higher = more signal;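 note: probe is biotin-labelled aShh protein from a stem cell growth factor screen; measures binding of labelled protein to compounds printed on the slide; score merges feature fluorescence at 667 nm with signal-to-noise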
[18] = small-molecule microarray binders of probe aNog, primary screen, biochemical, biotinylated probe, 635/667 nm fluorescence (AID 1115); settings: higher = more signal;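 note: probe is biotinylated aNog protein used at 0.15 µg/mL for 1 h at 4 C; z-score combines 667 nm fluorescence of each spot with its signal to noise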
[19] = target: Torsin-1A-interacting protein 1 (Homo sapiens) (UniProt Q5JTV8); assay: LAP1 binders from COS7 cell lysate, primary screen, small-molecule microarray, 635/667 nm fluorescence (AID 1116); settings: COS7-hLAP1 lysate binding, 635 nm fluorescence, higher = more signal
Torsin-1A-interacting protein 1 (Homo sapiens), sequence (Q5JTV8 whole entry, looked up): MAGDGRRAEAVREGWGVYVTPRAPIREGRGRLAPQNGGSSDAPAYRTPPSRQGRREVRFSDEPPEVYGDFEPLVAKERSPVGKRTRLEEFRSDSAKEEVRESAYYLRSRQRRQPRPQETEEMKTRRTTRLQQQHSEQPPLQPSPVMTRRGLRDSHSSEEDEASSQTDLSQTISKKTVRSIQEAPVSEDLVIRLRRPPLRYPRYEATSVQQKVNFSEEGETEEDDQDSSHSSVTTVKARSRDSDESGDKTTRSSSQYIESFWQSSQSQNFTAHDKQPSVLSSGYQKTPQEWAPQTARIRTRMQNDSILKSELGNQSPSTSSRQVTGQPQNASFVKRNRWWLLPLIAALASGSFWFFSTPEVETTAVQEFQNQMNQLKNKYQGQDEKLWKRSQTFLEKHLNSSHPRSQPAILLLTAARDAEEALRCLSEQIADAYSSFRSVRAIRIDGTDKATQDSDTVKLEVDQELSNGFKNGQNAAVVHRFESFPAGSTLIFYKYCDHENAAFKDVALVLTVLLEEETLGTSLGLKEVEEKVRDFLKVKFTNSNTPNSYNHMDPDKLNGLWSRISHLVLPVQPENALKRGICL

[20] = target: Alpha-bungarotoxin (Bungarus multicinctus) (UniProt P60615); assay: alpha-bungarotoxin binders on microarray, profiling panel, artefact control for SMM control protein annotation, biochemical, small-molecule microarray, Alexa647 label, 635/667 nm fluorescence (AID 1117); settings: alpha-BTX-A647 binding fluorescence, higher = more signal
Alpha-bungarotoxin (Bungarus multicinctus), sequence (P60615 whole entry, looked up): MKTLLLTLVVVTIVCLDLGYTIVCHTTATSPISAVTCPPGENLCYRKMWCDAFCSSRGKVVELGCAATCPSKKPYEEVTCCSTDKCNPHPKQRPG

SMILES | composite z-score [1] | composite z-score [2] | composite z-score [3] | z-score [4] | composite z-score [5] | composite z-score [6] | composite z-score [7] | composite z-score [8] | composite z-score [9] | composite z-score [10] | composite z-score [11] | z-score [12] | composite z-score [13] | composite z-score [14] | composite z-score [15] | composite z-score [16] | composite z-score [17] | composite z-score [18] | composite z-score [19] | composite z-score [20]
COc1ccc(NN2C(C(O)c3ccccc3)C=CC3C(=O)N(C4CCCCC4)C(=O)C32)cc1 (stereo not given) | 1.25 | 0.535 | 0.291 | -1.18 (inactive) | 1.24 | 1.28 | 0.122 | 1.21 | 0.453 | 0.786 | 1.45 | -0.888 | 0.395 | 1.38 | -0.15 | 0.0974 | 0.13 | 0.908 | 0.644 | 1.13
CC(C)C(=C=CC[C@H](O)c1cccc(OCCO)c1)C[C@H](O)c1ccccn1 | 0.406 | -0.326 | -0.253 | -0.779 (inactive) | 0.722 | 0.476 | -0.387 | 0.339 | -0.15 | 0.409 | 0.106 | -0.423 | -0.256 | -0.356 | -0.78 | -0.096 | -0.289 | -0.147 | -0.334 | -0.579
COC(=O)[C@@]1(Cc2ccccc2)[C@H]2c3cc(C(=O)N(C)C)n(Cc4nc5ccccc5[nH]4)c3C[C@H]2CN1C(=O)c1ccccc1 | 0.88 | 0.52 | 1.21 | -2.1 (inactive) | 0.742 | 0.64 | 0.226 | 0.841 | -0.416 | 0.893 | 1.33 | 0.401 | -0.4 | 0.492 | 1.2 | 0.0328 | 0.108 | 2.16 | 1.62 | 1.3
COCCOC(=O)N1C(=O)[C@@]2(c3cc(C#CCCO)ccc31)[C@H](C(=O)N1CCN(c3ncccn3)CC1)[C@H]1C(=O)O[C@H](c3ccccc3)[C@H](c3ccccc3)N1[C@@H]2c1ccc(OCCO)cc1 | 1.24 | -0.019 | 0.349 | -1.1 (inactive) | 1.22 | 0.823 | 0.592 | 1.38 | 0.514 | 0.356 | 1.46 | -1.21 | 0.6 | 1.26 | 0.0318 | 0.0633 | 0.0469 | 0.234 | 0.867 | 1.95
CCCCN1CC=CC23O[C@@H]4/C=C\CCC(C)OC(=O)C4[C@H]2C(=O)N(CCO)[C@@H]3C1=O (stereo not given in full) | 1.38 | -0.218 | 0.64 | 0.267 (inactive) | -1.17 | -0.415 | -0.652 | -0.0882 | -0.231 | 1.19 | -0.391 | -0.58 | -0.99 | -0.896 | -0.272 | -0.171 | -0.2 | 0.171 | 3.55 | -0.238
O=C1OC[C@@H](c2ccccc2)n2cc(/C=C/c3ccccc3)cc21 | 0.753 | -0.222 | 0.0504 | -1.55 (inactive) | -0.256 | -0.678 | -0.609 | -0.513 | -0.161 | 0.0778 | 0.06 | -0.18 | -0.623 | -0.638 | -1.27 | -0.197 | -0.0709 | -0.367 | -0.948 | 0.45
COC(=O)C1(CC(C)C)C=C2C(=C(C)C(=O)C2C)CN1 (stereo not given) | -0.211 | 1.34 | 1.14 | 1.68 (inactive) | 0.069 | -0.279 | -0.155 | 0.641 | -0.15 | 1.43 | -0.412 | -1.01 | -0.253 | 0.0595 | 0.89 | 0.432 | 1.79 | 0.825 | 0.653 | 0.096
CCCC1(C(=O)OC)C=C2C(=C(C(C)C)C(=O)C2C)CN1 (stereo not given) | -0.129 | 0.759 | 0.813 | 1.44 (inactive) | -0.474 | -1.63 | -0.648 | -0.911 | -0.724 | 1.17 | -0.311 | -0.808 | -0.557 | 0.312 | 0.771 | 0.0375 | 0.381 | 0.658 | 2.29 | -0.593
C=C(CCCC)/C(=C/C[C@@H](OC(C)=O)c1ccc(OCCO)cc1)c1cc(C(=O)OC)ccc1OC | 1.14 | 0.0822 | 0.411 | 0.374 (inactive) | 0.151 | 0.244 | -0.597 | -0.137 | -0.348 | 0.763 | 0.722 | -2.31 | -0.103 | -0.108 | -0.95 | -0.124 | -0.0769 | 0.408 | 1.17 | 0.722
CC(C)[Si]1(C(C)C)OCc2cc(-c3ccc(-c4ccc(Cl)c(Cl)c4)o3)nc(-c3ccc(Oc4ccccc4)cc3)c21 | -0.952 | 0.118 | 0.745 | -1.25 (inactive) | -1.78 | -2.03 | -1.46 | -2.09 | -2.01 | 0.434 | -1.76 | -0.105 | -1.44 | -0.168 | 0.698 | -0.265 | -0.243 | -0.132 | -1.22 | -1.55
C=C(COC)/C(=C/C[C@@H](OC(C)=O)c1cccc(OCCO)c1)c1cnc2ccccc2c1 | -0.219 | 0.15 | 0.322 | -0.302 (inactive) | 1.56 | 0.917 | 1.26 | 1.55 | 1.02 | 1.93 | 0.848 | -1.73 | 0.754 | -0.534 | -0.593 | 0.0391 | 0.199 | -0.0065 | 0.302 | 1.87
